Holding throughout (test): DAPPL (digital affinity profiling via proximity ligation, sequencing); 10 mM Tris-HCl pH 7.5, 50 mM NaCl, 1 mM DTT, 4% glycerol, room temperature, 30 min; GST-TFs on glutathione beads, 16-mer random dsDNA library, 0.1% formaldehyde crosslink after washing; high values mean tight binding
Experiment [1] concerns the target T1, FEV (Homo sapiens, UniProt Q99581 1-238).
T1 sequence: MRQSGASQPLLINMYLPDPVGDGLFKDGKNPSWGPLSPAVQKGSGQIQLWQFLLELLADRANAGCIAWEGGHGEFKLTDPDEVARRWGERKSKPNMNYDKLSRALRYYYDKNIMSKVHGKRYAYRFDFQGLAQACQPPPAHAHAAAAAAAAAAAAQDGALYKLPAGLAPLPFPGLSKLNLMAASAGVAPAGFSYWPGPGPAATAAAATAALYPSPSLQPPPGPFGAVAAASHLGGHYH
The conditions noted are these: protein: recombinant; tags: N-terminal GST; dsDNA, one strand shown. The procedure, abridged:
(§1)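 Binding signal is defined as a hexamer's read frequency for one factor over its frequency for the tag-only sample. To obtain reads, GST-fused human transcription factors were expressed in yeast, captured on glutathione beads, barcoded with DNA and pooled with that sample. Pools met 200 nmole of a 16-mer random double-stranded DNA library in Tris/NaCl/DTT/glycerol buffer for 30 min at room temperature before washing, 0.1% formaldehyde crosslinking, proximity ligation (BsaI/T4 ligase, 1 h, 37 °C), PCR and Illumina NextSeq500 sequencing.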

The target in experiment [2] is ETV5 (Homo sapiens, UniProt P41161 1-510). The conditions noted are these: protein: recombinant; tags: N-terminal GST; dsDNA, one strand shown. The method, boiled down: as §1
Experiment [3] has as its target HSF1 (Homo sapiens, UniProt Q00613 1-529). To be noted: protein: recombinant; tags: N-terminal GST; chain copies: 3; dsDNA, one strand shown. The procedure, abridged:
as §1

For experiment [4], the target named is T2, SPIC (Homo sapiens, UniProt Q8N5J4 1-248).
T2 sequence: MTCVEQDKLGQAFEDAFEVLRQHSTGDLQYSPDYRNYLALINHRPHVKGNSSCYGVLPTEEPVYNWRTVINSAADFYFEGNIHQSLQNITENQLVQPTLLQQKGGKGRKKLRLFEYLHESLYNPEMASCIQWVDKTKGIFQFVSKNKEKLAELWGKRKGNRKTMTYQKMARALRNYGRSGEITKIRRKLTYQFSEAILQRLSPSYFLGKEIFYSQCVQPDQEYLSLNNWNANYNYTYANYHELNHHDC
To be noted: protein: recombinant; tags: N-terminal GST; dsDNA, one strand shown. The procedure, abridged:
as §1

In experiment [5] the target is ELF4 (Homo sapiens, UniProt Q99607 1-663). To be noted: protein: recombinant; tags: N-terminal GST; dsDNA, one strand shown. The method, boiled down: as §1
Experiment [6] addresses T3, ELK4 (Homo sapiens, UniProt P28324-2 1-405).
T3 sequence: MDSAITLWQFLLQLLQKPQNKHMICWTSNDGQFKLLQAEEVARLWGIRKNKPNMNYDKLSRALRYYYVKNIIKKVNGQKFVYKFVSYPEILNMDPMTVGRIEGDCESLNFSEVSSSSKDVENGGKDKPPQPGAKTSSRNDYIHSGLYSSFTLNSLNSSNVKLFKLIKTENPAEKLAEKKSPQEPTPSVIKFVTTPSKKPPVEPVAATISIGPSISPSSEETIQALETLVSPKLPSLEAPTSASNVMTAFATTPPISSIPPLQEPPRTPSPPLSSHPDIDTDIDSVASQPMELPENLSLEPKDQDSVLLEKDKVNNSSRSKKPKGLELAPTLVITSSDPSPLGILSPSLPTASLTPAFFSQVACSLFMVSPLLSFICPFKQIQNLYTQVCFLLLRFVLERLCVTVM
The conditions noted are these: protein: recombinant; tags: N-terminal GST; dsDNA, one strand shown. The procedure, abridged:
as §1

For experiment [7], the target named is T4, ETV2 (Homo sapiens, UniProt O00321 1-342).
T4 sequence: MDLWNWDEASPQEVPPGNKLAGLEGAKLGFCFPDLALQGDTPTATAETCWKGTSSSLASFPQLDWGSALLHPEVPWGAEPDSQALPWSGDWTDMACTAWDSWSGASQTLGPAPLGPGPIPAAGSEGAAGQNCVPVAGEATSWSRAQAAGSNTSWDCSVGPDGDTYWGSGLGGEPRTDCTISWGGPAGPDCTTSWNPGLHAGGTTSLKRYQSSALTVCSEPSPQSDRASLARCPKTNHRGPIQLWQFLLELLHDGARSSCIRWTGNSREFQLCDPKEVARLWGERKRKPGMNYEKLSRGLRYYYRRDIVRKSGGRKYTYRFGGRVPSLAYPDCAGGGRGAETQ
The conditions noted are these: protein: recombinant; tags: N-terminal GST; dsDNA, one strand shown. The method, boiled down: as §1

Experiment [8] concerns the target T5, ELF3 (Homo sapiens, UniProt P78545 1-371).
T5 sequence: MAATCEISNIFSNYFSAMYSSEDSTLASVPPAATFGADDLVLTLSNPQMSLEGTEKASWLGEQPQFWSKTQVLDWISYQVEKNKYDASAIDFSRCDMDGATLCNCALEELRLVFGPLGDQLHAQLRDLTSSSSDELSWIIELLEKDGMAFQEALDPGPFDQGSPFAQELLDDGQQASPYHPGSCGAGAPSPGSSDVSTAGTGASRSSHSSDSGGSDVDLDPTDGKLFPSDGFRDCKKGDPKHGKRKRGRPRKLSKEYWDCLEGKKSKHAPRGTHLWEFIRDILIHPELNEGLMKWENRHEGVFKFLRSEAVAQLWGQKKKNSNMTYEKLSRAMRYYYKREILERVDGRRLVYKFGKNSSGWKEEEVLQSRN
To be noted: protein: recombinant; tags: N-terminal GST; dsDNA, one strand shown. The procedure, abridged:
as §1

In experiment [9] the target is CRX (Homo sapiens, UniProt O43186 1-299). To be noted: protein: recombinant; tags: N-terminal GST; dsDNA, one strand shown. The method, boiled down: as §1
Experiment [10] addresses ETV1 (Homo sapiens, UniProt P50549 1-477). The conditions noted are these: protein: recombinant; tags: N-terminal GST; dsDNA, one strand shown. The method, boiled down: as §1
Experiment [11] concerns the target T6, ERF (Homo sapiens, UniProt P50548 1-548).
T6 sequence: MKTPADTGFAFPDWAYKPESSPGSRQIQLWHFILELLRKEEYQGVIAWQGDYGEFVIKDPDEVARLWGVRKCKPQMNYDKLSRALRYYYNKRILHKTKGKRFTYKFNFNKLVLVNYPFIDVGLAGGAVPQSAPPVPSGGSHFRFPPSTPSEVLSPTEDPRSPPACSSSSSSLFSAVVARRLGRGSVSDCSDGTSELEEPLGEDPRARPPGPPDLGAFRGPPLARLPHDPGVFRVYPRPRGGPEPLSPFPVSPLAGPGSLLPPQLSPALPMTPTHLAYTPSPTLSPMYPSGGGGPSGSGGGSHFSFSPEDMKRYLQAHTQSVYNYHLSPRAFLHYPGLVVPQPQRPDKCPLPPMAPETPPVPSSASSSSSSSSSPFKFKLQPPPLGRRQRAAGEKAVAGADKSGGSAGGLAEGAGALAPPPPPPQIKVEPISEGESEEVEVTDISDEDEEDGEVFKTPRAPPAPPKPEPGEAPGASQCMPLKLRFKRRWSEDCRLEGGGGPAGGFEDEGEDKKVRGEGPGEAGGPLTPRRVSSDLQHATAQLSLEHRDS
The conditions noted are these: protein: recombinant; tags: N-terminal GST; dsDNA, one strand shown. The procedure, abridged:
as §1

Experiment [12] has as its target T7, ETV3L (Homo sapiens, UniProt Q6ZN32 1-361).
T7 sequence: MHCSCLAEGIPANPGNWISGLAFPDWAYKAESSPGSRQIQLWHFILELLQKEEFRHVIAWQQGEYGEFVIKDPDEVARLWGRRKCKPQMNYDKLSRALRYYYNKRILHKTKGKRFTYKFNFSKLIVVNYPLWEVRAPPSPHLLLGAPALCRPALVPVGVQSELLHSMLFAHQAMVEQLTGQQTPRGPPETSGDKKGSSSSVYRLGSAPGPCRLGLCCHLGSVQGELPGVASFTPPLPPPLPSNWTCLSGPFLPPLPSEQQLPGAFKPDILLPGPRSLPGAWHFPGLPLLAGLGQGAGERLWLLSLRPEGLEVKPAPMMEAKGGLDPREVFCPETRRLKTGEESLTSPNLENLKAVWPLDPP
To be noted: protein: recombinant; tags: N-terminal GST; dsDNA, one strand shown. The method, boiled down: as §1

The target in experiment [13] is T8, ETS2 (Homo sapiens, UniProt P15036 1-469).
T8 sequence: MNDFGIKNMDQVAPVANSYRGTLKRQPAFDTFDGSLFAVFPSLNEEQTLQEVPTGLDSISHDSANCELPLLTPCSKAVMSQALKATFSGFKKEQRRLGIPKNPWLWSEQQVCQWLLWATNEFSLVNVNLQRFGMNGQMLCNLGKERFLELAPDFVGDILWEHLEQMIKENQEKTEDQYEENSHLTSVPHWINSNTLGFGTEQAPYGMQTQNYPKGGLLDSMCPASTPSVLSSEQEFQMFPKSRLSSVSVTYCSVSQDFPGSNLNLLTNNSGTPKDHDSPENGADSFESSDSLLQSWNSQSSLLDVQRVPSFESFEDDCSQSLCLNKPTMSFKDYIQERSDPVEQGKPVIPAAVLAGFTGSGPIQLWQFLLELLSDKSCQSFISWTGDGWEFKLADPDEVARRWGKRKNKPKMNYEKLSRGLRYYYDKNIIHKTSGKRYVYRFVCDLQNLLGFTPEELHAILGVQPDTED
To be noted: protein: recombinant; tags: N-terminal GST; dsDNA, one strand shown. The procedure, abridged:
as §1

Experiment [14] has as its target T9, SPDEF (Homo sapiens, UniProt O95238 1-335).
T9 sequence: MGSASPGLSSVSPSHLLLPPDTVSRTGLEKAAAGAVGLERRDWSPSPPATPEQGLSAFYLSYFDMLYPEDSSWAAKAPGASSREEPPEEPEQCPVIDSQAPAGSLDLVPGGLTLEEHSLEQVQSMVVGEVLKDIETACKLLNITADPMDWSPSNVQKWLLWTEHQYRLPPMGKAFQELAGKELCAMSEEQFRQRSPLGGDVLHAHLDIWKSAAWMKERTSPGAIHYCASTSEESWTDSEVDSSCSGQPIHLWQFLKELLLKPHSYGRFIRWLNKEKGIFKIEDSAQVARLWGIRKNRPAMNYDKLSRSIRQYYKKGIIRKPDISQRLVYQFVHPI
The conditions noted are these: protein: recombinant; tags: N-terminal GST; dsDNA, one strand shown. The method, boiled down: as §1

Experiment [15] deals with T10, ETV7 (Homo sapiens, UniProt Q9Y603 1-341).
T10 sequence: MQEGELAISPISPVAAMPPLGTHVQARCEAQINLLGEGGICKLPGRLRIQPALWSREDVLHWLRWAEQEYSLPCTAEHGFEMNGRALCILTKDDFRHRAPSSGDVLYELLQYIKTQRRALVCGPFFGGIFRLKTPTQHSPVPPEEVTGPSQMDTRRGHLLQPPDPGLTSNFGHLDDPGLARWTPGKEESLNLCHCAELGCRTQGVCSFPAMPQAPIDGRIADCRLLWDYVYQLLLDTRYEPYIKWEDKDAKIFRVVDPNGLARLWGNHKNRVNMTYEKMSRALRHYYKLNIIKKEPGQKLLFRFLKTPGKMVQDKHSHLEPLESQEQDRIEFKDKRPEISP
The conditions noted are these: protein: recombinant; tags: N-terminal GST; dsDNA, one strand shown. The procedure, abridged:
as §1

Experiment [16] deals with T11, ELF5 (Homo sapiens, UniProt Q9UKW6-2 1-255).
T11 sequence: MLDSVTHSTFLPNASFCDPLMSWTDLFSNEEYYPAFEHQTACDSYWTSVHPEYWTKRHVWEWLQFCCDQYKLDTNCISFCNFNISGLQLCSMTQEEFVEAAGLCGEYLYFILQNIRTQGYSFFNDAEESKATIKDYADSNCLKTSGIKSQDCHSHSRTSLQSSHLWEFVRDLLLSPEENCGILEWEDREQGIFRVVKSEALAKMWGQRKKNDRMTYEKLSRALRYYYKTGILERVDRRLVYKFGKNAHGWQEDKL
To be noted: protein: recombinant; tags: N-terminal GST; dsDNA, one strand shown. The procedure, abridged: as §1

Experiment [17] has as its target T12, ETV3 (Homo sapiens, UniProt P41162-2 1-143).
T12 sequence: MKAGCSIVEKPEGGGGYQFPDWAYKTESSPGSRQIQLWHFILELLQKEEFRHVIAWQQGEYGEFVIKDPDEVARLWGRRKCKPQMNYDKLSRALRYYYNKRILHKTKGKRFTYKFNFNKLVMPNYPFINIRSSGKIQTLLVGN
The conditions noted are these: protein: recombinant; tags: N-terminal GST; dsDNA, one strand shown. The method, boiled down: as §1

The target of experiment [18] is ETV6 (Homo sapiens, UniProt P41212 1-452). To be noted: protein: recombinant; tags: N-terminal GST; dsDNA, one strand shown. The method, boiled down:
as §1

Chain of ELF4 (Q99607 whole entry): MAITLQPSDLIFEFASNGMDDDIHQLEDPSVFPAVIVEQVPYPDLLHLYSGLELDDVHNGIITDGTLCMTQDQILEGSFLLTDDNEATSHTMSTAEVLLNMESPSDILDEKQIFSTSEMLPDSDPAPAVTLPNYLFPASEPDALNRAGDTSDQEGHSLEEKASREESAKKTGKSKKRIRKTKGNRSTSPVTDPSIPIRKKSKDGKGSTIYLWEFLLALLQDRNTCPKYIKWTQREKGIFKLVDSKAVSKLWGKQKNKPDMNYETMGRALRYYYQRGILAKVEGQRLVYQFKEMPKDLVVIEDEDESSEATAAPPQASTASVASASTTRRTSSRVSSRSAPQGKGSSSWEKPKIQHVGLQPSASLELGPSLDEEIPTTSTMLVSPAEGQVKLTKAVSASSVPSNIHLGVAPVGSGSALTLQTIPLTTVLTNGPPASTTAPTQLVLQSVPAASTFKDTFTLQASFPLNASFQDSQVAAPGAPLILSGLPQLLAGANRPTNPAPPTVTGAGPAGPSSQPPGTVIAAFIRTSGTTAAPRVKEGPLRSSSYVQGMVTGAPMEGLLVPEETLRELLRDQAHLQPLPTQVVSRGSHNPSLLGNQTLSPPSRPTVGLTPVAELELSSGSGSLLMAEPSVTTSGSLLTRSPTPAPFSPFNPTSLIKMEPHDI
Chain of CRX (O43186 whole entry): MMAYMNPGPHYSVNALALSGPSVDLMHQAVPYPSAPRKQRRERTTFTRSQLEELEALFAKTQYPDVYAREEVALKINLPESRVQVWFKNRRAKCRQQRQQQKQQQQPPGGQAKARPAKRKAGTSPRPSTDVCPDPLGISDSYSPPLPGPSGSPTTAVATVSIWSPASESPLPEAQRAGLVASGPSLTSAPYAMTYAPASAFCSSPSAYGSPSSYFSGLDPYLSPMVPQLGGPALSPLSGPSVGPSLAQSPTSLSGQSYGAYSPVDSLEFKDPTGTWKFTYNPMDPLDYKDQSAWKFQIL
Chain of ETV5 (P41161 whole entry): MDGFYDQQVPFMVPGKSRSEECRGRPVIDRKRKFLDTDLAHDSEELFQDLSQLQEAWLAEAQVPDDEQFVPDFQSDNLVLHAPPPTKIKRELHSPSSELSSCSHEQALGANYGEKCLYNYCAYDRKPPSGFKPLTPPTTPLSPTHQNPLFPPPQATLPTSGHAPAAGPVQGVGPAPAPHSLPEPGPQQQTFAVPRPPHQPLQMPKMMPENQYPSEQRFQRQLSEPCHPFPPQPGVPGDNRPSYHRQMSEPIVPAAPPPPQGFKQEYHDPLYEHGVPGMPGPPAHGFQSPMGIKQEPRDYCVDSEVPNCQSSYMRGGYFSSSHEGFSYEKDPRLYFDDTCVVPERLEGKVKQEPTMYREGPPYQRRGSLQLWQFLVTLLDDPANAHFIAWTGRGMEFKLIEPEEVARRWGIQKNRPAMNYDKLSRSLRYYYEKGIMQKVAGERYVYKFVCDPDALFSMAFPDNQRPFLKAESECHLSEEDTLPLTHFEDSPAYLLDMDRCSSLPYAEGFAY
Chain of ETV6 (P41212 whole entry): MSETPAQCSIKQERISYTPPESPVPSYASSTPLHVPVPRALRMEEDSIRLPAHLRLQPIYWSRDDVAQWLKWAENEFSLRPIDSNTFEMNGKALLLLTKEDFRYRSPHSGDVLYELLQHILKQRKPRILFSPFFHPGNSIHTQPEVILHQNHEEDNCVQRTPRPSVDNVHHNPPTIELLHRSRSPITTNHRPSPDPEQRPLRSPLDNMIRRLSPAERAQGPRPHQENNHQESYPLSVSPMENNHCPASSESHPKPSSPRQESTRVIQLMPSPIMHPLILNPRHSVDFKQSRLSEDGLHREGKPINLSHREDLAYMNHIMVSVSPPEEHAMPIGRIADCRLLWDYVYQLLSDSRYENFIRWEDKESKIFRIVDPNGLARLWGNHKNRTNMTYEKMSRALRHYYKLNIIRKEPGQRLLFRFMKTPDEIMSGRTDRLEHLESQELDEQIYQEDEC
Chain of HSF1 (Q00613 whole entry): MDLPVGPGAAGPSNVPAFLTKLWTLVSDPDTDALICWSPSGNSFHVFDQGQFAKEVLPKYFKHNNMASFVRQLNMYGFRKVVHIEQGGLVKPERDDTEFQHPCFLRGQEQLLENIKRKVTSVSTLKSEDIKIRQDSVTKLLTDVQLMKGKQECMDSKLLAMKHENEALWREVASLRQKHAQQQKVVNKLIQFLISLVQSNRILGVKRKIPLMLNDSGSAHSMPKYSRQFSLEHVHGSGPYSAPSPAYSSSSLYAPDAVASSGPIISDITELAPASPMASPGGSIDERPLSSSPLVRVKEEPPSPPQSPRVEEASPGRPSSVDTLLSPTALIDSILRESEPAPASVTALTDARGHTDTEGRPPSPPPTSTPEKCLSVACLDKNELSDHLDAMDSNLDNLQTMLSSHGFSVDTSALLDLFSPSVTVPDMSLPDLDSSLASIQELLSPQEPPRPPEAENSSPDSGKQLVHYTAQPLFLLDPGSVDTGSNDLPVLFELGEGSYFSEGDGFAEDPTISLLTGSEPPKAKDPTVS
Chain of ETV1 (P50549 whole entry): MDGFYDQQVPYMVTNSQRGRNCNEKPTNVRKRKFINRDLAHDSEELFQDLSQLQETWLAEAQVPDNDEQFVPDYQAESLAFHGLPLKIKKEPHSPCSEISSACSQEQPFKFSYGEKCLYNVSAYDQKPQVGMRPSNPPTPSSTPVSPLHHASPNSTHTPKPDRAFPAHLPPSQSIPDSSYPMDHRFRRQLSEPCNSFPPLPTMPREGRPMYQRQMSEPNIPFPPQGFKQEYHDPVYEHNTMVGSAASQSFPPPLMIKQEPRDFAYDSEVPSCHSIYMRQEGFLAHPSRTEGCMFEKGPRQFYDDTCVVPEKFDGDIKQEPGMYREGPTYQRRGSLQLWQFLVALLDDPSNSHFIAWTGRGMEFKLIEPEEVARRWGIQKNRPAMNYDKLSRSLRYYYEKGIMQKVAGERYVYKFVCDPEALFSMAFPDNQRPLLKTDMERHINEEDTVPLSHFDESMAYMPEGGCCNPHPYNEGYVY

With CTTTGC, the binding signal is 1.19 fold enrichment (6-mer frequency, TF over GST control) in experiment [1]; 1.32 fold enrichment (6-mer frequency, TF over GST control) in experiment [2]; 1.25 fold enrichment (6-mer frequency, TF over GST control) in experiment [3]; 1.45 fold enrichment (6-mer frequency, TF over GST control) in experiment [4]; 1.36 fold enrichment (6-mer frequency, TF over GST control) in experiment [5]; 1.32 fold enrichment (6-mer frequency, TF over GST control) in [6]. The binding signal was 1.4 fold enrichment (6-mer frequency, TF over GST control) in [7]; 1.46 fold enrichment (6-mer frequency, TF over GST control) in experiment [8]; 1.33 fold enrichment (6-mer frequency, TF over GST control) in experiment [9]; 1.35 fold enrichment (6-mer frequency, TF over GST control) in experiment [10]; 1.32 fold enrichment (6-mer frequency, TF over GST control) in [11]; 1.33 fold enrichment (6-mer frequency, TF over GST control) in [12]. Besides, the binding signal in [13] was 1.34 fold enrichment (6-mer frequency, TF over GST control); in experiment [14] it was 1.24 fold enrichment (6-mer frequency, TF over GST control); in [15], 1.28 fold enrichment (6-mer frequency, TF over GST control); in experiment [16], 1.29 fold enrichment (6-mer frequency, TF over GST control); in [17], 1.37 fold enrichment (6-mer frequency, TF over GST control); in experiment [18], 1.18 fold enrichment (6-mer frequency, TF over GST control).
